From PubChem BioAssay (EPA / NIEHS) come the findings set out here.

Results filed as inconclusive are left out. Calls of active or inactive are those of the source. Rule for the calls, unless noted: active = hit-call score of the fitted dose curve at least 0.9, where 1 is the maximum; inactive = score below 0.9.

Assay [1] concerns the target Androgen receptor (Homo sapiens) (UniProt P10275). The assay can be described thus: ATG_AR_TRANS: Attagene TRANS-FACTORIAL HepG2 Assay for human Androgen Receptor (AR) (AID 2282973; active = hit-call score of the fitted dose curve at least 0.9, where 1 is the maximum). The conditions noted are these: HepG2 Attagene TRANS-FACTORIAL AR reporter transcription. Summed up: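 HepG2 cells transiently transfected with AR-Gal4 chimera and GAL4-UAS reporter units; chemical exposure 24 h. Reporter mRNA quantified by RT-PCR with fluorescent labelling and capillary electrophoresis; gain-of-signal fitted against DMSO.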

For assay [2], the target named is human Peripheral-type Benzodiazepine Receptor (PBR), TSPO (gene 706) (UniProt P30536). Nature of the assay: NVS_MP_hPBR: NovaScreen (NVS) Membrane Protein Assay for human Peripheral-type Benzodiazepine Receptor (PBR) (AID 2283331; active = hit-call score of the fitted dose curve at least 0.9, where 1 is the maximum;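 note: hits reduce radioligand binding relative to DMSO baseline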). Summed up: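 Scintillation counts of filter-bound radioligand served as read-out after 1 h chemical dosing of human colonic membrane preparations. Activity was scored as signal loss against DMSO; initial duplicates at 25 uM, confirmatory concentration series afterward.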

A short description of assay [3]: CEETOX_H295R_MTT_cell_viability: Viability Assessment in the CeeTox HT-H295R MTT Assay (AID 2283718).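 For AC50: curve fitted both ways so AC50 may mark viability loss or gain.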 Summed up: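 MTT reduction (0.5 mg/ml, 4 h at 37 C; absorbance at 570 and 650 nm) gave viability as background-corrected percent change versus controls. H295R cells had 48 h forskolin (10 uM) prestimulation, then 48 h chemical exposure at 0.1% DMSO.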
The nature of assay [4]: BSK_BT_PBMCCytotoxicity: PBMC Cytotoxicity Assessment in the BioMAP Diversity Plus: BT Assay (AID 2284225).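 Note: PBMC viability measured by Alamar Blue dye reduction fluorescence.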 To be noted: primary human B cells with PBMC. Summed up: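 75,000 cells/well; cpd 1 h → SEB + TSST-1 (20 ng/mL final each) → 90 h → Alamar Blue 6 h → fluor. 546/580 nm. DMSO = neg. control/baseline.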
Read-out in assay [5]: Secreted IgG (sIgG), gene 3500
The assay can be described thus: BSK_BT_sIgG: BioMAP Diversity Plus: BT Assay for Secreted IgG (sIgG) Biomarker Activity (AID 2284226). The conditions noted are these: primary human B cells with PBMC. In short, it runs like this: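 B cells co-cultured with PBMC were dosed with chemical and secreted IgG quantified by ELISA at 24 h. Activity was fitted in the positive direction relative to DMSO as negative control and baseline.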

Read-out in assay [6]: Tumor necrosis factor (Homo sapiens) (UniProt P01375)
The assay can be described thus: BSK_BT_xTNFa: BioMAP Diversity Plus: BT Assay for Tumor necrosis factor alpha (TNF-alpha) Biomarker Activity (AID 2284230). To be noted: primary human B cells with PBMC. Summed up:
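Compounds were added to a B cell plus PBMC co-culture, and after 24 h secreted TNF-alpha was quantified with Luminex xMAP technology, with responses fitted upward from the DMSO control.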

Read-out in assay [7]: Vascular cell adhesion molecule 1 (VCAM1), VCAM1 (gene 7412)
The assay can be described thus: BSK_MyoF_VCAM1: BioMAP Diversity Plus: MyoF Assay for Vascular cell adhesion molecule 1 (VCAM1) Biomarker Activity (AID 2284231). To be noted: primary human lung fibroblasts. In short, it runs like this: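 Primary human lung fibroblasts (BioMAP MyoF system) dosed with chemical, VCAM-1 measured by ELISA 24 hours later. Fitted in the positive direction against DMSO; parallel SRB staining assessed cytotoxicity.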

Read-out in assay [8]: Collagen I, COL1A1 (gene 1277)
Nature of the assay: BSK_MyoF_CollagenI: BioMAP Diversity Plus: MyoF Assay for Collagen I Biomarker Activity (AID 2284238). To be noted: primary human lung fibroblasts. In short, it runs like this:
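Primary human lung fibroblasts (MyoF system) treated 24 h; Collagen I quantified by ELISA and fitted in positive direction against DMSO. Parallel SRB total-protein staining assessed overt cytotoxicity.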

Read-out in assay [9]: Actin alpha 1 (ACTA1), ACTA1 (gene 58)
Nature of the assay: BSK_MyoF_ACTA1: BioMAP Diversity Plus: MyoF Assay for Actin alpha 1 (ACTA1) Biomarker Activity (AID 2284244). The conditions noted are these: primary human lung fibroblasts. In short, it runs like this:
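Human lung fibroblasts (MyoF system) dosed with test chemical for 24 h; α-SMA measured by ELISA. Gain of signal fitted relative to DMSO negative control as baseline.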

Read-out in assay [10]: Basic fibroblast growth factor (bFGF), FGF2 (gene 2247)
The assay can be described thus: BSK_MyoF_bFGF: BioMAP Diversity Plus: MyoF Assay for Basic fibroblast growth factor (bFGF) Biomarker Activity (AID 2284246). To be noted: primary human lung fibroblasts. Summed up: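 Human lung fibroblasts were dosed with chemicals and bFGF was quantified by ELISA 24 h later. Activity was fitted in the gain-of-signal direction relative to DMSO as negative control and baseline. Parallel SRB total-protein staining tracked overt cytotoxicity.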

Read-out in assay [11]: Collagen IV, COL4A1 (gene 1282)
The assay can be described thus: BSK_MyoF_CollagenIV: BioMAP Diversity Plus: MyoF Assay for Collagen IV Biomarker Activity (AID 2284247). The conditions noted are these: primary human lung fibroblasts. In short, it runs like this: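 Primary human lung fibroblasts were exposed to test chemicals and sampled 24 h after dosing. Collagen IV levels were measured by ELISA and fitted in the positive direction against DMSO as negative control and baseline.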

Read-out in assay [12]: Plasminogen activator inhibitor-1 (PAI1), SERPINE1 (gene 5054)
The assay can be described thus: BSK_MyoF_PAI1: BioMAP Diversity Plus: MyoF Assay for Plasminogen activator inhibitor-1 (PAI1) Biomarker Activity (AID 2284256).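 For outcome: PAI-1 read 24 h after compound addition.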 To be noted: primary human lung fibroblasts. In short, it runs like this: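 Primary human lung fibroblasts treated with chemical for 24 h; PAI-1 levels quantified by ELISA relative to DMSO. Cytotoxicity was assessed in parallel cultures by SRB total-protein staining (0.1% SRB after 10% TCA fixation, 560 nm).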

Read-out in assay [13]: Interleukin-8 (IL8), CXCL8 (gene 3576)
Nature of the assay: BSK_MyoF_IL8: BioMAP Diversity Plus: MyoF Assay for Interleukin-8 (IL8) Biomarker Activity (AID 2284261). To be noted: primary human lung fibroblasts. In short, it runs like this: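 Human lung fibroblast (MyoF system) cultures dosed for 24 h, then IL-8 measured by ELISA. Response taken relative to DMSO; parallel SRB total-protein staining for cytotoxicity.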

A short description of assay [14]: BSK_MyoF_SRB: Viability Assessment in the BioMAP Diversity Plus: MyoF Assay (AID 2284267).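 Note: total protein by SRB absorbance in parallel cultures as cytotoxicity measure; cells assessed 24 h after compound addition.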 To be noted: primary human lung fibroblasts. In short, it runs like this:
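Human lung fibroblasts dosed with chemical and assessed 24 h later for overt cytotoxicity in parallel cultures. Total protein quantified by sulforhodamine B staining (0.1% SRB after 10% TCA fixation), read at 560 nm, analysed in positive direction versus DMSO baseline.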

Read-out in assay [15]: TIMP metallopeptidase inhibitor 1 (TIMP1), TIMP1 (gene 7076)
Nature of the assay: BSK_MyoF_TIMP1: BioMAP Diversity Plus: MyoF Assay for TIMP metallopeptidase inhibitor 1 (TIMP1) Biomarker Activity (AID 2284269). To be noted: primary human lung fibroblasts. Summed up:
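Fibroblasts from human lung are dosed with chemical, cultured 24 h, and assayed for TIMP-1 by ELISA. Increases over the DMSO baseline are scored, with SRB total-protein staining run in parallel for cytotoxicity.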

Assay [16] concerns the target Retinoic acid receptor alpha (Homo sapiens) (UniProt P10276). Nature of the assay: ATG_RARa_TRANS: Attagene TRANS-FACTORIAL HepG2 Assay for human Retinoic Acid Receptor alpha (RARa) (AID 2283005; active = hit-call score of the fitted dose curve at least 0.9, where 1 is the maximum). Summed up: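 Reporter transcripts, measured by RT-PCR with fluorescent labeling and capillary electrophoresis after 24 h dosing, reflect activity of an exogenous human RARa–GAL4 fusion in transiently transfected HepG2. Fitted for increase relative to DMSO.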

Assay [17] concerns the target Glucocorticoid receptor (Homo sapiens) (UniProt P04150). The assay can be described thus: ATG_GR_TRANS: Attagene TRANS-FACTORIAL HepG2 Assay for human Glucocorticoid Receptor (GR) (AID 2282978; active = hit-call score of the fitted dose curve at least 0.9, where 1 is the maximum;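 note: activators score as hits since higher reporter transcript over DMSO is fitted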). The conditions noted are these: HepG2 Attagene TRANS GR reporter, mRNA transcription. In short, it runs like this: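 Transient MRTU transfection of HepG2 (GAL4-UAS reporters, exogenous NR-GAL4 chimeras), 24 h dosing. Readout: reporter transcript via RT-PCR + capillary electrophoresis fluorescence. Positive direction vs DMSO baseline.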

The target of assay [18] is human Retinoic Acid Receptor beta (RARb), RARB (gene 5915) (UniProt P10826). The assay can be described thus: ATG_RARb_TRANS: Attagene TRANS-FACTORIAL HepG2 Assay for human Retinoic Acid Receptor beta (AID 2283004; active = hit-call score of the fitted dose curve at least 0.9, where 1 is the maximum). In short, it runs like this:
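HepG2 cells were transiently transfected with GAL4-UAS reporter units that report activity of exogenous chimeric NR-Gal4 proteins, then exposed to compound for 24 h. Reporter mRNA was quantified by RT-PCR with capillary electrophoresis fluorescence, as gain of signal over DMSO.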

Assay [19] has as its target human Retinoic Acid Receptor gamma (RARg), RARG (gene 5916) (UniProt P13631). Nature of the assay: ATG_RARg_TRANS: Attagene TRANS-FACTORIAL HepG2 Assay for human Retinoic Acid Receptor gamma (RARg) (AID 2283009; active = hit-call score of the fitted dose curve at least 0.9, where 1 is the maximum). Summed up:
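HepG2 cells transiently transfected with multiplexed reporter units expressing chimeric RARg-GAL4 and GAL4-UAS-driven reporters; 24 h compound exposure. Reporter mRNA quantified by RT-PCR with fluorescent labelling and capillary electrophoresis; gain-of-signal fitted relative to DMSO baseline.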

For assay [20], the target named is rat Thyrotropin Releasing Hormone Receptor (TRH), Trhr (gene 25570) (UniProt Q01717). The assay can be described thus: NVS_GPCR_rTRH: NovaScreen (NVS) G Protein-Coupled Receptor Assay for rat Thyrotropin Releasing Hormone Receptor (TRH) (AID 2283329; active = hit-call score of the fitted dose curve at least 0.9, where 1 is the maximum;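 note: hit means lower bound tracer signal versus DMSO baseline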). In short, it runs like this: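 Rat forebrain membrane prep, radioligand displacement, filter scintillation readout at 4 h. Single conc 25 uM, duplicate; actives retested as concentration series. DMSO = negative control/baseline.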
rat Thyrotropin Releasing Hormone Receptor (TRH), Trhr (gene 25570), sequence (Q01717 whole entry, looked up): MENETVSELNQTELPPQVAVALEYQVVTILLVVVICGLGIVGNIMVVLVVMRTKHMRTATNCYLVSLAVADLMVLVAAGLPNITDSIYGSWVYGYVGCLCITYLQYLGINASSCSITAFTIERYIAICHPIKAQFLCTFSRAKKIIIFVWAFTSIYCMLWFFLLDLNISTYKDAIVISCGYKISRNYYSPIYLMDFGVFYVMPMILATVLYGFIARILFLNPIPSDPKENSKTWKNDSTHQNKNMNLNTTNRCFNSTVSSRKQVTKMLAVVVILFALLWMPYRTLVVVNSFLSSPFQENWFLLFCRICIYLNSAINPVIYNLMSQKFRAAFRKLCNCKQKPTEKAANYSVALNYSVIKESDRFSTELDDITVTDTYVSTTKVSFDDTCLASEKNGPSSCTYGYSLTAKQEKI

Glucocorticoid receptor (Homo sapiens), sequence (P04150 whole entry, looked up, the tested form may be a part): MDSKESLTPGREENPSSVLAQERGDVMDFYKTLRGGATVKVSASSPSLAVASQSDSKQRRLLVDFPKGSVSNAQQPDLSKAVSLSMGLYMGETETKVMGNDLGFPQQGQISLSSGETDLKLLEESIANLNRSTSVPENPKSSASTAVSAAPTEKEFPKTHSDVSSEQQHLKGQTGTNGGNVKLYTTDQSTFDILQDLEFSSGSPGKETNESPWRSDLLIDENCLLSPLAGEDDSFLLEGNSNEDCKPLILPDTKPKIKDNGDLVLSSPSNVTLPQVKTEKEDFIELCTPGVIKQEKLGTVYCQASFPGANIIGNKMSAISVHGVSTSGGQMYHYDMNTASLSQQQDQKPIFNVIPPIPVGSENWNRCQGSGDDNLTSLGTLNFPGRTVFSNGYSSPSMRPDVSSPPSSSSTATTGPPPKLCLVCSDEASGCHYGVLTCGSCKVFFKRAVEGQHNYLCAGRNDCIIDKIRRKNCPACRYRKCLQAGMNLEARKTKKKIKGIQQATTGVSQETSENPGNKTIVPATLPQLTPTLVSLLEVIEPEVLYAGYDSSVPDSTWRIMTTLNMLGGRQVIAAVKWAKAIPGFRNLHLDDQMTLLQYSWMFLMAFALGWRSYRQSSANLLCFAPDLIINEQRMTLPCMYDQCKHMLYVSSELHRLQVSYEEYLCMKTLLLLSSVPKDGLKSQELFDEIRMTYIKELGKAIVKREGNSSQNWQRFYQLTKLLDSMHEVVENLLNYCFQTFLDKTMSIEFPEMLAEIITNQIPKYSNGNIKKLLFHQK
Tumor necrosis factor (Homo sapiens), sequence (P01375 whole entry, looked up): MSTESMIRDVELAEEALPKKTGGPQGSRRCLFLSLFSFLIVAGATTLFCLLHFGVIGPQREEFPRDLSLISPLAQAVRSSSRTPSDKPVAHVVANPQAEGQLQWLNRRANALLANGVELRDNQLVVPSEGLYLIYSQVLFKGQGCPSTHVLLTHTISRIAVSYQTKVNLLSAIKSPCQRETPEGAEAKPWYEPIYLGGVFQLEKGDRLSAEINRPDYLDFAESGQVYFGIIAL
human Peripheral-type Benzodiazepine Receptor (PBR), TSPO (gene 706), sequence (P30536 whole entry, looked up): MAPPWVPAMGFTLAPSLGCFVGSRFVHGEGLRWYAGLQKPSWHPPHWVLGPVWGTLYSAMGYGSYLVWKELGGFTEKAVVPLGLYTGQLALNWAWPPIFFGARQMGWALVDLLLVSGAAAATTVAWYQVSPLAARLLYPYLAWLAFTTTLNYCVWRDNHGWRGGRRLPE
Retinoic acid receptor alpha (Homo sapiens), sequence (P10276 whole entry, looked up, the tested form may be a part): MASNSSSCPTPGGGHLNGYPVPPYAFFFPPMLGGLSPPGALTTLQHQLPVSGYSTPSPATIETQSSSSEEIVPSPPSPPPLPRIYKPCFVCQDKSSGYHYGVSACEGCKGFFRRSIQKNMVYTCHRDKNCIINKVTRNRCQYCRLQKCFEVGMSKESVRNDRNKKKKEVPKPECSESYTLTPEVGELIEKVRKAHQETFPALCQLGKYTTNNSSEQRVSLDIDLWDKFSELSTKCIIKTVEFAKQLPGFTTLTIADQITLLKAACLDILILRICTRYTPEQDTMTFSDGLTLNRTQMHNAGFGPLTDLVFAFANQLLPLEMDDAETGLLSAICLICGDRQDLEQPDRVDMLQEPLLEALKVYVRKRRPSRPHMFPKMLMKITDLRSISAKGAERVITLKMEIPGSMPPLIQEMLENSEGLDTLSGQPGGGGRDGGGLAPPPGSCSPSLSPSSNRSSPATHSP
Androgen receptor (Homo sapiens), sequence (P10275 whole entry, looked up, the tested form may be a part): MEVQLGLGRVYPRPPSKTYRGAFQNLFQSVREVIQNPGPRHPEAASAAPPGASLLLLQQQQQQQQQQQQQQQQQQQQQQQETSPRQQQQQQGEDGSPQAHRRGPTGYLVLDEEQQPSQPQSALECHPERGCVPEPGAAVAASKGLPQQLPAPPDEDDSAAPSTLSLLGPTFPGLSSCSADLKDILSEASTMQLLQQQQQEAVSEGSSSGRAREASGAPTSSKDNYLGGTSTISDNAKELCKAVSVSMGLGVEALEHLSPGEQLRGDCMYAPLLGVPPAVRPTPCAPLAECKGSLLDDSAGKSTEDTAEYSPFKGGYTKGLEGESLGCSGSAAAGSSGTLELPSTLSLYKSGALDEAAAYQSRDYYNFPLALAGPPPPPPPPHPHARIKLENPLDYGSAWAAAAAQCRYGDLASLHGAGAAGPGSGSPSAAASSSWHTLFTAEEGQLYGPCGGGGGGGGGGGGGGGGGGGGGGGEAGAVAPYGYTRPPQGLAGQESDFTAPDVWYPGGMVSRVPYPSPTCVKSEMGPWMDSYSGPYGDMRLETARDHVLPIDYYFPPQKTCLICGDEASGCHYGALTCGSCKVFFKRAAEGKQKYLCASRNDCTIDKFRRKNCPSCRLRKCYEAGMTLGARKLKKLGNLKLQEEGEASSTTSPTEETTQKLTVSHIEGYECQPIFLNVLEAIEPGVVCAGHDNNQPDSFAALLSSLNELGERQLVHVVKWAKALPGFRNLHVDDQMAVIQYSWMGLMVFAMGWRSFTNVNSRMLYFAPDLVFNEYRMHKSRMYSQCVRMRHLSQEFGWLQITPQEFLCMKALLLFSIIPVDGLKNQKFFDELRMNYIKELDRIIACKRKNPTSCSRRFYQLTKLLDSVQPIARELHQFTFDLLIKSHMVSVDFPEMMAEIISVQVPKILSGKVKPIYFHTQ
human Retinoic Acid Receptor beta (RARb), RARB (gene 5915), sequence (P10826 whole entry, looked up, the tested form may be a part): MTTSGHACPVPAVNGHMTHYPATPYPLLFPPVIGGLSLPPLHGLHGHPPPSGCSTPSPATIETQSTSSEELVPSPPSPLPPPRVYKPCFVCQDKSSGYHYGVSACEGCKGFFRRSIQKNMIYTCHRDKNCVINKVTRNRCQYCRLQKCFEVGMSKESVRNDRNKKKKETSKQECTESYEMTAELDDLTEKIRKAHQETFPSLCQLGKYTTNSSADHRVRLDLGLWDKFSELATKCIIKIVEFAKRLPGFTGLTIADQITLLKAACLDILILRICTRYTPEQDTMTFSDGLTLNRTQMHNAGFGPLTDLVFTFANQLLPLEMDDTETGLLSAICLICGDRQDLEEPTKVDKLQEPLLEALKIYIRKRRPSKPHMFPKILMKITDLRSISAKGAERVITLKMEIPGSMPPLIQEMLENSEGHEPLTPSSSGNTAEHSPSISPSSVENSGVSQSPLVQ
human Retinoic Acid Receptor gamma (RARg), RARG (gene 5916), sequence (P13631 whole entry, looked up, the tested form may be a part): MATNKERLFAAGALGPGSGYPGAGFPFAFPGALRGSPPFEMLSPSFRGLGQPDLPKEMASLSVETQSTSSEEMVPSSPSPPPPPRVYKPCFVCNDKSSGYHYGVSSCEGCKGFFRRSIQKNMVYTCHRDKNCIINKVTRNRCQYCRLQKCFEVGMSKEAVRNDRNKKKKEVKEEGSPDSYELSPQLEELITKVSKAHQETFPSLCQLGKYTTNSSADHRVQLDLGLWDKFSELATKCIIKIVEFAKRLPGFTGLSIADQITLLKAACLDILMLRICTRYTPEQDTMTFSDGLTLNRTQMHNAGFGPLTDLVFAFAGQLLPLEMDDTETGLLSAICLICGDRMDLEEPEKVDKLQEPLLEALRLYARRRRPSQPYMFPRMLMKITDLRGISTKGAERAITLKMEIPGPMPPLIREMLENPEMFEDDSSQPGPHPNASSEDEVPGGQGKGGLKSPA

One may read the AC50 as the midpoint of the concentration-response curve, whichever way the signal moves. In the case of `CC(C)(C)C(O)C(Oc1ccc(-c2ccccc2)cc1)n1cncn1` (configuration not stated), the result in assay [1], in assay [2], in [3], in assay [4], in assay [6] and in [12] was inactive. Besides, in assay [13], the outcome was inactive. For the same molecule, the AC50 in assay [5] is 17.9 µM (active); in assay [7] it was 30 µM (active); in assay [8] it was 36.9 µM (active); in [9], 34.5 µM (active); in assay [10], 33.6 µM (active); in [11], 20 µM (active). Moreover, the AC50 in [14] was 32 µM (active); in assay [15] it was 17.1 µM (active).

In the case of `Nc1ccc(-c2ccc(N)c(N)c2)cc1N`, the outcome in assay [16], in [4], in assay [6], in [8], in assay [10] and in [11] was inactive. In addition, the result in assay [12], in [13], in assay [14] and in assay [15] was inactive. For the same molecule, the values for the AC50 in [5], in assay [7] and in assay [9] were 15.4 µM (active), 20 µM (active) and 20 µM (active), respectively.

On to `Oc1cc(Cl)ccc1Cl`, for which the molecule was classed as inactive in assay [17], in assay [18], in assay [19], in assay [3], in assay [4] and in assay [5]. Besides, the result in assay [6], in assay [7], in assay [8], in assay [9], in assay [10] and in [11] was inactive. Further, the outcome in assay [13], in assay [14] and in assay [15] was inactive. Besides, in assay [12], the AC50 is 0.245 µM (active).

With `C[C@]12CC[C@H](O)C[C@H]1CC[C@@H]1[C@@H]2C[C@@H](O)[C@]2(C)[C@@H](C3=CC(=O)OC3)CC[C@]12O`, the molecule was called inactive in assay [1]. The AC50 in assay [3] was 2.57 µM (active).

Turning to `O=P1(NCCCl)OCCCN1CCCl` (configuration not stated), the call in assay [16], in assay [4], in assay [5], in assay [6], in [7] and in [8] was inactive. Also, the result in assay [9], in [10], in assay [11], in [12], in assay [13] and in [14] was inactive. Further, the outcome in assay [15] was inactive.

As to `CC(C)(c1cc(Cl)c(O)c(Cl)c1)c1cc(Cl)c(O)c(Cl)c1`, the call in [17], in assay [20], in assay [4], in assay [5], in assay [6] and in [11] was inactive. The concentration at half-maximal activity (AC50) in assay [8] is 5.31 µM (active); in assay [9], 6.18 µM (active); in assay [10], 30.9 µM (active); in [12] it was 9.2 µM (active); in assay [13], 34 µM (active); in [14] it was 16.5 µM (active). Also, in assay [15], the AC50 was 9.55 µM (active).

For the molecule `N#Cc1cccc(C#N)c1`, the call in assay [17] was inactive.

With `Cc1ccccc1CCl`, the outcome in assay [17] was inactive.

With `CC(C)CCCCCCCOP(=O)(Oc1ccccc1)Oc1ccccc1`, the AC50 in [2] is 6.03 µM (active); in [4] it was 35.8 µM (active); in [5], 18.9 µM (active); in assay [6] it was 31.3 µM (active); in assay [7], 8.84 µM (active); in assay [8] it was 8.57 µM (active). Moreover, the AC50 in assay [9] was 8.22 µM (active); in assay [10], 20 µM (active); in assay [12], 12.8 µM (active); in assay [13] it was 5.07 µM (active); in [14] it was 11.3 µM (active); in assay [15], 20 µM (active). The outcome in [11] was inactive.
